Test [1] addresses Arylsulfatase A (Homo sapiens) (UniProt P15289). Nature of the test: qHTS screen for enhancers of Arylsulfatase A (ASA1): LOPAC Validation Assay (AID 720538). Note: potency is the fitted concentration of half-maximal effect. The gist of the method:
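Read-out: fluorescence at Ex=525/Em=598 nm after 1N NaOH final stop. Patient fibroblasts carrying ASA-I179S had 48h compound exposure, then 14h room-temperature pNCS hydrolysis (0.5mM final) in lysis buffer. Signal increase = enhanced activity.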
(In general: Quantitative high-throughput screening tests each substance at several concentrations.)

Test [2] is described as follows: qHTS for compounds that reverse cellular toxicity of Amyloid beta (A-beta) peptide in yeast: LOPAC Validation Assay (AID 720559). A digest of the protocol: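 OD600 growth readout after 48 hr at 30 C; A-beta-toxic yeast plus pinned compounds in medium. Normalization: DMSO = negative, equimolar FeCl3 + clioquinol = positive.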
A short description of test [3]: qHTS for Activators of Parkin Expression: LOPAC Validation Assay (NLuc Reporter) (AID 720572). The gist of the method:
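Parkin promoter-driven FLuc/NLuc neuronal reporter cells; 24 h plating, 7-pt dose response, 24 h at 37 C/5% CO2; FLuc then NanoLuc reagent, 10 min each, luminescence; DMSO/positive control normalized.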

Test [4] deals with Nuclear receptor ROR-gamma (Homo sapiens) (UniProt P51449). Nature of the test: qHTS assay for small molecule antagonists of the retinoid-related orphan receptor gamma (ROR-gamma) signaling pathway (AID 651802). Note: series mostly up to about 92 µM; nearly all actives have a fitted effect of over 60% in size. A digest of the protocol: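 Antagonism is scored as a fall in luminescence from a RORE-luciferase reporter in CHO cells expressing ROR under a TET-inducible promoter, measured 16hr after doxycycline induction in the presence of compound.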
Chain of Nuclear receptor ROR-gamma (Homo sapiens) (P51449 whole entry, looked up): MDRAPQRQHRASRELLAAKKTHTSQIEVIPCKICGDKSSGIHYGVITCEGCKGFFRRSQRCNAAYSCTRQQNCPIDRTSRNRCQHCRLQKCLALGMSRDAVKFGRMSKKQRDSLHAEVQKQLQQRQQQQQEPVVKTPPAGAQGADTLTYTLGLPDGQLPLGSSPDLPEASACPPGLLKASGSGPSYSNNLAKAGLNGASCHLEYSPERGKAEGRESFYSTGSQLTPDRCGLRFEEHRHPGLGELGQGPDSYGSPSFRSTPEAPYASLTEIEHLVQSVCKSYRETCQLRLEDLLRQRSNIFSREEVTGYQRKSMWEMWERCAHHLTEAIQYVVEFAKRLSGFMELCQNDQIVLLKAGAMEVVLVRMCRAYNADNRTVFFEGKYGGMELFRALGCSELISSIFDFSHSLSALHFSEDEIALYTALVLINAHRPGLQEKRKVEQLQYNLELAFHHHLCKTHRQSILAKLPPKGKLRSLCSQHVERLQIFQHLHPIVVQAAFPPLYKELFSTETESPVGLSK

A short description of test [5]: qHTS for Activators of Parkin Expression: LOPAC Validation Assay (FLuc Reporter) (AID 720573). A digest of the protocol: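 FLuc luminescence read-out from a neuronal line expressing a Parkin-promoter-driven coincidence reporter. Cells treated 24 h at 37 C, 5% CO2 with compounds at 7 concentrations; signal increase normalized to DMSO and positive control.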
The nature of test [6]: qHTS assay for small molecule agonists of the antioxidant response element (ARE) signaling pathway measured by Nrf2-dependant transcriptional activity (AID 720636; active = well fitted curve in the direction sought with a large enough effect in the repeat runs; an effect the other way counts as inactive or inconclusive;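 note: HepG2 cells with an ARE-driven luciferase reporter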). A digest of the protocol: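 ONE-Glo luminescence, read 30 min after reagent addition at room temperature, reflected ARE reporter activity in HepG2 cells that had been incubated with compound for 16 hr at 37 C in 1% dialyzed FBS.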

The nature of test [7]: qHTS assay for small molecule antagonists of the retinoid-related orphan receptor gamma (ROR-gamma) signaling pathway - cell viability counter screen (AID 720652; active = well fitted curve in the direction sought with a large enough effect in the repeat runs; an effect the other way counts as inactive or inconclusive;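 note: series mostly up to about 92 µM; compound exposure lasted 16 hr before ATP read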). A digest of the protocol: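 Cytotoxicity is quantified via intracellular ATP (CellTiter-Glo luminescence) in doxycycline-induced CHO ROR response element-luciferase reporter cells treated with compound for 16 hr at 37 C, 5% CO2.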

Test [8] in a line: qHTS assay for small molecule agonists of the antioxidant response element (ARE) signaling pathway measured by Nrf2-dependant transcriptional activity - cell viability counter screen (AID 720653; active = well fitted curve in the direction sought with a large enough effect in the repeat runs; an effect the other way counts as inactive or inconclusive). Conditions: ARE-bla HepG2 viability, CellTiter-Glo ATP luminescence, 16 h; hits give low values. A digest of the protocol: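 Cytotoxicity counter screen: intracellular ATP quantified by CellTiter-Glo luminescence in the same ARE-bla HepG2 plates, after 16 h compound exposure and a 2 h beta-lactamase substrate step.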

In test [9] the target is Tyrosine-protein kinase Yes (Homo sapiens) (UniProt P07947). Nature of the test: qHTS for small molecule inhibitors of Yes1 kinase: Primary Screen (AID 686947). Note: potency is the fitted concentration of half-maximal effect; nearly all actives have a fitted effect of over 60% in size. To be noted: Yes1 kinase biochemical qHTS inhibition. The gist of the method:
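ADP-Glo luminescence readout; final 4 nM Yes1, 0.1 mM ATP, 0.3 mg/mL poly(E4Y), Tris pH 7.5, MgCl2, DTT, Brij-35. 20 min compound preincubation, 60 min reaction at RT. Normalized to DMSO wells with and without enzyme.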

Test [10] is described as follows: qHTS for small molecule inhibitors of Yes1 kinase: Counter Assay (AID 686950).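 Note: no kinase present so only ADP-Glo detection of a fixed ADP amount is tested; luminescence from ADP-Glo reporting ADP in a fixed ATP and ADP mixture; series mostly up to about 77 µM.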 A digest of the protocol:
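Luminescence read-out from ADP-Glo quantifies a fixed ADP amount (0.02 mM ADP with 0.08 mM ATP) after 60 min at room temperature; signal is normalized between DMSO wells with ATP/ADP and with 0.1 mM ATP alone.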

A number with no mark means an inactive call. Inconclusive results are not listed. A call without a number means that no potency is given here. Activity calls are given as the source filed them. Unless noted, calls come from the whole dose curve; as a rule, active = well fitted curve in the direction sought with a large enough effect; inconclusive = small, poorly fitted or top-dose-only effect, or another doubt; inactive = no such curve, though single readings can be large; an effect the other way counts as inactive or inconclusive. Residues, ends and D or L forms follow the SMILES beside them. *: point of attachment. Cbz = O=C(OCc1ccccc1)*

Chain of Arylsulfatase A (Homo sapiens) (P15289 whole entry, looked up): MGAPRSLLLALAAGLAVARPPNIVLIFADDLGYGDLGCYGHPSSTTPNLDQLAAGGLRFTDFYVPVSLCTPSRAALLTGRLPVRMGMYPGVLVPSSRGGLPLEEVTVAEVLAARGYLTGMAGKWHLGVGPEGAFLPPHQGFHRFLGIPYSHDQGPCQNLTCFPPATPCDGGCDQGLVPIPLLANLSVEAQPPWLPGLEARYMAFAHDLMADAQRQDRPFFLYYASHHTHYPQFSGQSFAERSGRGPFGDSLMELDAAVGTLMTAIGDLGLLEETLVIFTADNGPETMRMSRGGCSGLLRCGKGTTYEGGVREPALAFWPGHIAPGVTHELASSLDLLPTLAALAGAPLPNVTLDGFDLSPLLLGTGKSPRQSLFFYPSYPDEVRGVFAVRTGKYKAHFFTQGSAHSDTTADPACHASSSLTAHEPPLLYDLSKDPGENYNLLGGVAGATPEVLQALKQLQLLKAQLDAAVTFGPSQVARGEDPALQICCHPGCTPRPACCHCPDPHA
Chain of Tyrosine-protein kinase Yes (Homo sapiens) (P07947 whole entry, looked up): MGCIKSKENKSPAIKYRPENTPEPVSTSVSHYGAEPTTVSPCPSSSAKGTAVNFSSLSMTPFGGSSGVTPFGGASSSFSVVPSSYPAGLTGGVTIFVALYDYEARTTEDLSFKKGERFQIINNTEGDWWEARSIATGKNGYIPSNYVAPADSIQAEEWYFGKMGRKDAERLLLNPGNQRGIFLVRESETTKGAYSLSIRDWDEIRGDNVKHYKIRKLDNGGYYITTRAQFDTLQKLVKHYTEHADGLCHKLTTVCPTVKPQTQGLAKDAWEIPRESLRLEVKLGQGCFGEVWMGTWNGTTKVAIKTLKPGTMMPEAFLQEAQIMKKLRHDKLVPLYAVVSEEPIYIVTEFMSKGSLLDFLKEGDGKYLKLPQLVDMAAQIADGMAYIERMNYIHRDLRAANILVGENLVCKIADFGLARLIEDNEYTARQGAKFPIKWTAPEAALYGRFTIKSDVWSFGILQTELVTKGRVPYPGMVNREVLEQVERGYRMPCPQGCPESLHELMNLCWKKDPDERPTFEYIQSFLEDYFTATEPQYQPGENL

In the case of `COc1cc(/C=C(\C#N)C(=O)c2ccc(O)c(O)c2)cc(I)c1O`, the Potency in test [1] was 21.3 µM (active). Moreover, the outcome in test [2] was inactive. Further, the Potency result in test [3] is “inactive”.

Consider `Nc1ncnc2c1nc(Br)n2C1OC2COP(=O)(O)O[C@@H]2C1O` (stereo partly specified), for which the Potency entry in test [1] and in test [3] was “inactive” each time. In addition, the result in test [2] was inactive.

For the compound `CC(N)=NCCCC[C@@H](N)C(=O)O`, the Potency entry in [1] and in [3] was “inactive” throughout. The result in test [2] was inactive.

Take `N[C@H]1CONC1=O`: in [1], the Potency result is “inactive”.

With `C[C@H](NC(=O)/C(C#N)=C/c1ccc(O)c(O)c1)c1ccccc1`, in test [1], the Potency result is “inactive”. In [2], the call was inactive.

In the case of `CCCCCCCCCC(=O)NC(CN1CCOCC1)[C@H](O)c1ccccc1` (stereo partly specified), the Potency entry in test [1] and in test [3] was “inactive” in each case. Besides, the result in [2] was inactive.

With `CC(N)(Cc1ccc(O)cc1)C(=O)O` (stereo unspecified), the Potency entry in test [1] is “inactive”.

In the case of `CN1CCCC1CCOC(C)(c1ccccc1)c1ccc(Cl)cc1` (stereo unspecified), the Potency entry in test [1] and in test [3] was “inactive” throughout. In test [2], the compound was classed as inactive.

For the compound `O=[N+]([O-])c1cccc2c(Br)[nH]nc12`, the Potency result in test [1] and in [3] was “inactive” each time. Also, the outcome in test [2] was inactive.

As for `CCCCOc1cc(CC2CNC(=O)N2)ccc1OC` (stereo unspecified), the Potency entry in test [1] and in test [3] was “inactive” each time. In test [2], the call was inactive.

On to `O=C(O)/C=C/c1cnc[nH]1`, for which the Potency result in [1] and in test [3] was “inactive” throughout. Also, the result in test [2] was inactive.

`NCC(O)c1ccc(O)c(O)c1` (stereo unspecified): in test [1], the Potency result was “inactive”.

In the case of `O=c1ccc2c(OCCCCc3ccccc3)c3ccoc3cc2o1`, the Potency result in [1] and in test [3] was “inactive” throughout. Also, the result in test [2] was inactive.

Regarding `OC[C@H]1O[C@@H](n2cnc3cncnc32)[C@H](O)[C@@H]1O`, the Potency entry in [1] and in [3] was “inactive” throughout. In test [2], the result was inactive.

Regarding `O=C(O)/C(=C/c1c(C(=O)O)[nH]c2cc(Cl)cc(Cl)c12)c1ccccc1`, the Potency entry in [1] and in test [3] was “inactive” in each case. Also, the outcome in test [2] was inactive.

As to `CNC(=O)c1cc2c(cn1)[nH]c1ccccc12`, the Potency result in [1] and in [3] was “inactive” in each case. Moreover, the call in [2] was inactive.

Turning to `O=C(O)c1cc(=O)cc(C(=O)O)[nH]1`, the Potency entry in [1] and in [3] was “inactive” each time. Moreover, in [2], the compound was called inactive.

For `NC1CONC1=O` (stereo unspecified), the Potency result in test [1] is “inactive”.

For `Oc1ccc(/C=C/c2ccc(/C=C/c3ccc(O)cc3)c(Br)c2)cc1`, the Potency entry in test [1] was “inactive”. The compound was classed as inactive in [2].

As for `Cc1nc(N=Nc2ccc(C(=O)O)cc2)c(COP(=O)(O)O)c(C=O)c1O`, the Potency entry in test [1] and in test [3] was “inactive” each time. Besides, the result in [2] was inactive.

For the compound `NC(=O)c1ccccc1`, the result in test [4], in [2], in test [6] and in [7] was inactive. In addition, the Potency entry in test [1], in test [3] and in [5] was “inactive” throughout. Also, the max response in test [8] was -5%.

In the case of `N=C(N)SCCc1cnc[nH]1`, the Potency result in test [1] and in test [3] was “inactive” in each case. In addition, the call in test [2] was inactive.

Take `Nc1ccc(-c2ccc3ccccc3n2)cc1`: the Potency result in test [1] and in test [3] was “inactive” in each case. Further, the compound was called inactive in [2].

In the case of `CNc1ncnc2c1ncn2[C@H]1C[C@H](OP(=O)(O)O)[C@@H](COP(=O)(O)O)O1`, the Potency result in test [1] and in test [3] was “inactive” throughout. Besides, in test [2], the result was inactive.

Turning to `CC(C)[C@H](NC(=O)OCc1ccccc1)C(=O)N[C@H](C=O)Cc1ccccc1` (Cbz-Val-Phe-aldehyde), the Potency entry in test [1] and in [3] was “inactive” each time. Also, the call in [2] was inactive.

Consider `COc1cc2c(CCNC(C)=O)c[nH]c2cc1O`, for which the Potency in [1] is 37.9 µM (active). Further, the result in test [2] was inactive. Also, in test [3], the Potency result is “inactive”.

With `CC1CNCCN1S(=O)(=O)c1cccc2cnccc12` (stereo unspecified), the Potency entry in test [1] is “inactive”. The compound was called inactive in [2].

`CCCCCCC/C=C\CCCCCCCCC(=O)O`: the Potency result in test [1] and in [3] was “inactive” in each case. In [2], the result was inactive.

For `NCCS(=O)O`, the Potency entry in test [1] and in [3] was “inactive” in each case. In addition, the call in test [2] was inactive.

Consider `CN(C)S(=O)(=O)c1ccc2c(c1)/C(=C/c1cc3c([nH]1)CCCC3)C(=O)N2`, for which, in [9], the Potency was 0.0972 µM (active). For the same compound, the compound was classed as inactive in [10] and in [2]. For the same compound, the Potency result in [1] and in [3] was “inactive” throughout.

As for `Cc1cccc(C2CN(C)CCc3c2cc(O)c(O)c3Cl)c1` (stereo unspecified), the Potency result in test [1] and in test [3] was “inactive” each time. In [2], the call was inactive.

Consider `COc1cc(N)c(Cl)cc1C(=O)OCCN1CCCCC1`, for which the Potency entry in [1] and in test [3] was “inactive” throughout. Besides, the compound was classed as inactive in [2].

For the compound `CC(=O)C(C)=O`, the result in [4], in test [2], in [6] and in test [7] was inactive. In [3], the Potency result was “inactive”. In addition, in test [8], the max response is -2.25%.

Consider `CC(N)(Cc1ccc(O)c(O)c1)C(=O)O` (stereo unspecified), for which the Potency result in test [1] and in [3] was “inactive” each time. Also, the compound was called inactive in test [2].

For the compound `Nc1nc2c(nc(Br)n2C2OC3COP(=O)(O)O[C@@H]3C2O)c(=O)[nH]1` (stereo partly specified), the Potency entry in test [1] and in test [3] was “inactive” each time. In addition, the outcome in test [2] was inactive.

`CC(C)Cn1c(=O)n(C)c(=O)c2[nH]cnc21`: the Potency result in test [1] and in [3] was “inactive” in each case. Moreover, in test [2], the outcome was inactive.

For `CCC(=O)N1CCN(C(=O)c2ccccc2)CC1`, the Potency entry in [1] and in test [3] was “inactive” each time. In addition, the outcome in test [2] was inactive.

On to `c1ccc(C2CN3CCSC3=N2)cc1` (stereo unspecified), for which the Potency result in test [1] and in test [3] was “inactive” throughout. For the same compound, in test [2], the call was inactive.

On to `CNCCNS(=O)(=O)c1cccc2cnccc12`, for which the Potency entry in test [1], in test [3] and in test [5] was “inactive” each time. In addition, the outcome in test [2] was inactive.

`C[N+](C)(C)CC=O`: the Potency result in test [1], in test [3] and in test [5] was “inactive” in each case. In addition, the outcome in test [2] was inactive.

Take `Cn1cc(C(F)(F)F)nc1-c1ccc(OCC(O)CNCCOc2ccc(O)c(C(N)=O)c2)cc1` (stereo unspecified): the Potency result in test [1], in test [3] and in test [5] was “inactive” throughout. Also, the compound was called inactive in [2].

For `N[C@H](C(=O)O)[C@H](Cc1ccccc1)C(=O)O`, the Potency result in test [1], in [3] and in test [5] was “inactive” throughout. The call in test [2] was inactive.

In the case of `NC(N)=N[C@@H](CCC(=O)O)C(=O)O`, the Potency result in test [1], in test [3] and in test [5] was “inactive” throughout. Besides, in [2], the compound was called inactive.

For `COc1cc(C(O)CO)ccc1O` (stereo unspecified), the Potency entry in [1], in [3] and in test [5] was “inactive” throughout. The outcome in test [2] was inactive.

With `N[C@@H](CCCC(=O)O)C(=O)O`, the Potency result in test [1], in test [3] and in [5] was “inactive” each time. For the same compound, the outcome in test [2] was inactive.

Regarding `Oc1ccc(Cn2cc[nH]c2=S)cc1`, the Potency result in test [1], in test [3] and in test [5] was “inactive” throughout. For the same compound, the call in [2] was inactive.

Turning to `NC(C(=O)N[C@@H]1C(=O)N2C(C(=O)O)=C(Cl)CS[C@H]12)c1ccccc1` (stereo partly specified), the Potency result in test [1], in test [3] and in test [5] was “inactive” in each case. The compound was classed as inactive in [2].

Turning to `CCCCC[C@H](CC(=O)NO)C(=O)N[C@H](C(=O)N1CCC[C@H]1CO)C(C)C`, the Potency entry in test [1], in test [3] and in test [5] was “inactive” each time. Moreover, the compound was called inactive in [2].

Regarding `O=C(O)C1=CCCNC1`, the Potency result in [1], in test [3] and in [5] was “inactive” throughout. The compound was called inactive in [2].

With `N[C@H](C(=O)O)[C@H](O)C(=O)O`, the Potency result in [1], in test [3] and in test [5] was “inactive” in each case. Besides, the result in test [2] was inactive.

Values taken from PubChem BioAssay (NCATS).
